Beta cell apopt: inhibitors of cytokine-induced beta cell apoptosis, primary screen, luminescence; INS-1E cytokine-induced death, ATP luminescence, 48 h; percent of positive-control rescue, neutral wells zero; actives 0.8% (n = 300,000); protection from apoptosis, % (test concentration not listed);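 active = Every replicate reaches about 75%, or at least half do and their mean reaches it too, limit read from the data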;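 note: 0% = cytokine-treated negative control wells and 100% = positive control rescue; higher means more ATP so stronger rescue from cytokine killing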
aSyn UTR inh: MLPCN primary screen, SNCA 5' untranslated region; alpha-synuclein 5'UTR reporter, inhibitor activity; inhibition, % (tested at 7.5 µM); actives 0.82% (n = 300,000); in the data active = inhibition above about 60%;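 note: H4 neuroglioblastoma cells stably carrying SNCA 5'UTR luciferase fusion; 0% = DMSO wells and 100% = positive control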
CSC inhib: cancer stem cell viability inhibitors, primary screen, luminescence | actives 1.1% (n = 300,000) | cancer stem cell-like cells viability | inhibition, % at 7.5 µM; in the data active = inhibition above about 75%; tested in HMLE shEcad cells
Bfl-1 A1 inh: caspase 3/7 activation in MEF A1-2A-BIM cells, primary screen, A1 inhibitor project, cell-based, luminescence, HTS; AID 2462, 2010; caspase activation, % (test concentration not listed); actives 0.066% (n = 330,000); Caspase-Glo 3/7 luminescence, 3 h; percent of clofoctol response, vehicle zero;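 active = over half of replicate activation scores above 10%, or exactly half above 10 with the replicate mean above 10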
Mdm2 MdmX PPI: inhibitors of human Mdm2-MdmX association, primary screen, cell-based, luminescence, split luciferase, SaOS-2, uHTS. Protein Mdm4 (Homo sapiens) + E3 ubiquitin-protein ligase Mdm2 (Homo sapiens), …. SaOS-2 split-luciferase Mdm2/MdmX complementation. inhibition, % at 8 µM. actives 3% (n = 330,000);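 active = inhibition of at least 50% at 8 µM in the primary screen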
Target sequence (O15151 whole entry, looked up): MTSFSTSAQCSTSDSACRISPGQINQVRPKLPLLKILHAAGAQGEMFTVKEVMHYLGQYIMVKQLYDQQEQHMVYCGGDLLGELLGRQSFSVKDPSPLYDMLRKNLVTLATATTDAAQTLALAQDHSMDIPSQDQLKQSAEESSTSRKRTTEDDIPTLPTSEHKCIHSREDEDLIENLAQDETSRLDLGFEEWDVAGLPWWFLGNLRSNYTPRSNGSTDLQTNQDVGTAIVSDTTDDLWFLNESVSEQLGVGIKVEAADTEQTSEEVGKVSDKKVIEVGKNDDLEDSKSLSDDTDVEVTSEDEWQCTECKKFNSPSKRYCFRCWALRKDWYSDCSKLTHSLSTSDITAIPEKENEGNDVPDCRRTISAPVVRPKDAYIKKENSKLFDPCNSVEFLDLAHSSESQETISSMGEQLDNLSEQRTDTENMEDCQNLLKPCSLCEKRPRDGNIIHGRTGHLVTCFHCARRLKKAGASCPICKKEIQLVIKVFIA
Target sequence (Q00987 whole entry, looked up): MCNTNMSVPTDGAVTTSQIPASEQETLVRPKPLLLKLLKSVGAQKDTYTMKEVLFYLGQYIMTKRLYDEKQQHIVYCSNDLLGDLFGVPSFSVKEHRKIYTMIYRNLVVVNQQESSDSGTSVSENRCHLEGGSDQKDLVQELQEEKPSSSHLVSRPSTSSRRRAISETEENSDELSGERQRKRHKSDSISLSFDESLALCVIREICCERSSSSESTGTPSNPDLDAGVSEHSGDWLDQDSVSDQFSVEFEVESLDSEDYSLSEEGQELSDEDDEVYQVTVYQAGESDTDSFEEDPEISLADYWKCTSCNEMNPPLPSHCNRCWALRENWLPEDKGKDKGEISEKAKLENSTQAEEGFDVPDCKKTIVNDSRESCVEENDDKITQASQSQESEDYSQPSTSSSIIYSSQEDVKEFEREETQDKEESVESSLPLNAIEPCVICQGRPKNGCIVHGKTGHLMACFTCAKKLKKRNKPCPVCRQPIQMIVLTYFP
Mdm2 MdmX conf: Mdm2-MdmX complex disruptors, retested hits, confirmation, luminescence, single concentration; shares compounds with Mdm2 MdmX PPI; Mdm2-MdmX binding, luminescent assay; actives 55% (n = 10,000); inhibition, % at 8 µM; in the data active = inhibition above about 40%
Full FLuc ctr: full-length luciferase signal inhibition, confirmation, counter-screen for Mdm2/MdmX interaction inhibitor project, cell-based, single concentration, SaOS-2. shares compounds with Mdm2 MdmX PPI. SaOS-2 full-length luciferase counterscreen, luminescence. inhibition, % at 8 µM. actives 77% (n = 6,200);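 active = mean inhibition at 8 µM reaching about 37%, which flags the compound as non-specific, limit read from the data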;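 note: p53-null SaOS-2 cells with luciferase driven by a doxycycline-inducible promoter; compound on cells about two nights before reading with doxycycline added after day one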
* marks the source's active call; other numbers are inactive results; ? = inconclusive; / = not tested or not shown. In the library only some 4.1% were active in any assay of this set; here they are far more common.

SMILES	Beta cell apopt	aSyn UTR inh	CSC inhib	Bfl-1 A1 inh	Mdm2 MdmX PPI	Mdm2 MdmX conf	Full FLuc ctr
CCC(C)(C)NC(=O)C(c1ccc(OC)cc1)N(C(=O)CCC(=O)Nc1cc(C)on1)c1ccc2c(c1)OCO2 (stereo not given)	-0.3	-22.8	1.2	0.7	0.2	/	/
Cc1c(C)c2ccc(OCC(=O)N3CCN(c4ccc(F)cc4)CC3)c(C)c2oc1=O	1.9	-8.0	1.6	-0.2	10.7	/	/
COc1ccc(OC)c(S(=O)(=O)N2CCC(C(=O)NCc3ccccn3)CC2)c1	0.7	3.2	-4.7	-0.2	-2.2	/	/
Cc1cc(NC(=O)C(C)SCC(=O)N(Cc2ccccc2)c2ccccc2)no1 (stereo not given)	0.7	12.5	16.0	0.7	66.9*	45.2*	109.7*
Cc1cccn2c(=O)c3cc(C(=O)NCCc4ccccc4)c(=N)n(CC4CCCO4)c3nc12 (stereo not given)	6.1	-44.5	-4.2	-0.1	71.5*	36.6	/
COCCN(C(=O)CSc1n[nH]c(-c2ccccc2)n1)c1c(N)n(CC(C)C)c(=O)[nH]c1=O	-2.4	4.5	/	0.5	2.2	/	/
O=C(Nc1ccc(O)c2c(=O)cc(-c3cccc(Cl)c3)oc12)c1cccc(Cl)c1	/	?	31.0	15.1*	80.7*	-8.8	/
COc1ccc(Cc2c(C)nc(N)nc2Cl)cc1	-3.1	4.3	-5.7	-0.1	6.1	/	/
CCC(C)(C)NC(=O)c1ccc(Sc2nncn2C)c([N+](=O)[O-])c1	-9.8	2.7	-2.7	1.0	7.6	/	/
COc1ccc(CN(C)CC(=O)Nc2ccccc2C(=O)NC2CC2)cc1F	-8.7	/	0.0	-1.0	-4.6	/	/
CCOC(=O)c1ccccc1NC(=O)CN1C(=O)NC(C)(CCc2ccccc2)C1=O (stereo not given)	3.3	9.8	24.6	0.3	-19.6	/	/
COc1cc(OC)c2c(-c3cccc(-c4ccc(C(C)=O)cc4)c3)cc(=O)oc2c1	/	/	/	/	69.2*	68.5*	70.7*
Cc1ccc(S(=O)(=O)c2nc(-c3ccccc3Cl)oc2N(C)C)cc1	-5.8	14.2	1.5	-1.2	55.8*	71.9*	72.5*
COc1ccc(C(=O)O/N=C(\N)c2ccccn2)c(OC)c1	6.6	30.6	6.5	-8.3	69.4*	37.7	/
Cc1ccc(C2C(C#N)=C(N)Oc3cc4c(cc32)OCO4)cc1 (stereo not given)	7.0	-10.3	41.6	-1.4	55.4*	65.2*	63.9*
CC(NC(=O)COc1ccccc1)C(=O)NCc1ccccc1Cl (stereo not given)	-0.9	/	-3.0	-0.5	-9.3	/	/
COc1cc(O)c2c(c1)OC(C)(C)CC2=O	-7.3	-7.5	-17.0	-0.1	3.8	/	/
Oc1cccc(Nc2nc(N3CCOCC3)nc(N3CCOCC3)n2)c1	-5.2	36.7	-10.0	-0.7	56.3*	43.0*	73.8*
C=CCC(Nc1ccccc1)C12C=CC(O1)C(C(=O)OC)=C2C(=O)OC (stereo not given)	-8.9	-36.4	63.8	1.0	89.1*	46.0*	31.4
CCOc1cc(S(=O)(=O)NCc2cccs2)ccc1Cl	-1.2	-19.1	-0.2	1.3	30.1	/	/
CC(C)(C)c1ccc(C(CC(=O)O)NC(=O)Cc2ccccc2)cc1 (stereo not given)	-7.9	0.2	-17.3	-0.7	29.5	/	/
O=c1[nH]c(/C=C\c2ccccc2F)nc(O)c1[N+](=O)[O-]	-5.5	6.8	2.9	-0.1	-11.4	/	/
CN(C)CCN(C)Cc1ccccc1Sc1cccc2ccccc12	13.0	-8.8	/	0.0	64.2*	43.0*	69.1*
COc1cc(OC)c(OC)cc1CCC(C)NCCC(c1ccccc1)c1ccccc1 (stereo not given)	21.5	15.6	16.4	-0.5	63.8*	50.2*	59.5*
O=C(CCc1ccccc1)NNC(=O)c1ccncc1	-2.0	/	-6.5	0.7	19.9	/	/
SMILES	Beta cell apopt	aSyn UTR inh	CSC inhib	Bfl-1 A1 inh	Mdm2 MdmX PPI	Mdm2 MdmX conf	Full FLuc ctr
O=C(NCCCNC(=O)c1ccccc1F)c1ccco1	/	1.5	-13.0	-0.2	15.3	/	/
CCN(CC)CCOc1ccc(/C(=C(\Cl)c2ccccc2)c2ccccc2)cc1	44.0	-0.5	102.7*	0.2	69.1*	30.2	/
Cc1ccc(NC(=S)/N=C(\N)Nc2nc(C)c3cc(C)c(C)cc3n2)cc1C	0.4	17.6	0.4	-0.2	43.5	/	/
Cc1ccc(NC(=O)c2cc(-c3ccccc3)nn2-c2ccccc2)c(Br)c1	-12.3	-50.9	61.2	0.2	12.6	/	/
CSc1ccc(C2C(C#N)=C(N)Oc3cc4c(cc32)OCO4)cc1 (stereo not given)	6.5	14.7	49.5	1.5	69.5*	59.5*	60.3*
COc1ccc(C(=O)/C=C/c2cc(OC)c(O)c(OC)c2)c(F)c1	-17.6	-48.0	?	-0.1	50.9*	30.2	/
Cc1nn(-c2ccccc2)c(Cl)c1CN(C(=O)CCl)c1cccc2ccccc12	19.8	-6.6	42.8	2.6	99.2*	99.0*	52.7*
C/C(=N/NC(=O)c1ccc(C(C)(C)C)cc1)c1ccccn1	111.1*	57.4	60.4	-3.7	93.2*	43.5*	55.3*
CCn1c(O)c(N=NC(=O)c2cccnc2)c2cc(Br)ccc21	6.2	-0.9	38.0	0.7	35.9	/	/
O=C(Nc1ccc(N2CCCCC2)cc1)c1cccnc1	3.6	-148.9	-1.3	0.0	-34.4	/	/
COC(=O)c1cc(=O)n(CCc2ccccc2)c(=Nc2ccc(F)cc2)s1	10.5	-23.3	60.0	0.2	28.5	/	/
C[C@@]12C(=O)Nc3cc(F)c(F)cc3C(=O)N1[C@H]1c3cc(Cl)ccc3OC[C@@H]1[C@@H]2c1ccccc1	5.5	/	59.1	0.2	50.8*	34.4	/
Cc1cc(=O)n2nc(N3CCCC(C(=O)NCCCN4CC(C)CC(C)C4)C3)sc2n1 (stereo not given)	-7.3	4.1	-7.0	0.4	3.3	/	/
COc1ccc(-n2c(CCC(=O)O)ccc2-c2ccc(F)cc2)c(OC)c1	-2.4	-0.8	6.9	0.6	-3.4	/	/

High-throughput results (PubChem BioAssay)
